# Source: the supplement of paper PMC7724964
# T1: DYNLL2 1-89 Dynein_light (domain begin residue: 1, domain end residue: 89), Q96FJ2
# T1 chain: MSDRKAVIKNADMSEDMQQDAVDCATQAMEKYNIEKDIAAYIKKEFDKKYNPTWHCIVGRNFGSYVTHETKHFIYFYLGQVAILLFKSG
# T2: EEF1A2 240-332 GTP_EFTU_D2 (domain begin residue: 240, domain end residue: 332), Q05639
# T2 chain: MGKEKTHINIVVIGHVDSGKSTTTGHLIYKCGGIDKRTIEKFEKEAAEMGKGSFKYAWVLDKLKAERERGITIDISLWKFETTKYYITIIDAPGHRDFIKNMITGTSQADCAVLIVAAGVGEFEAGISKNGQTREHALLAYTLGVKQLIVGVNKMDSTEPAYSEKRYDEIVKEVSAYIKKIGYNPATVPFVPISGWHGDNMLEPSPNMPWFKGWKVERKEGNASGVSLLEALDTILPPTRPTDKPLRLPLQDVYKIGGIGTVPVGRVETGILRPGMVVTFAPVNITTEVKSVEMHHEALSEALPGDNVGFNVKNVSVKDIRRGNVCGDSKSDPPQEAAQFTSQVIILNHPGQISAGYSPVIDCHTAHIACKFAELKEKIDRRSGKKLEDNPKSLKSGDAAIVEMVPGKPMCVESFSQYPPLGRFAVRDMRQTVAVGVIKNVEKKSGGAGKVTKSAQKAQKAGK
# T3: EEF1A1 244-333 GTP_EFTU_D2 (domain begin residue: 244, domain end residue: 333), P68104
# T3 chain: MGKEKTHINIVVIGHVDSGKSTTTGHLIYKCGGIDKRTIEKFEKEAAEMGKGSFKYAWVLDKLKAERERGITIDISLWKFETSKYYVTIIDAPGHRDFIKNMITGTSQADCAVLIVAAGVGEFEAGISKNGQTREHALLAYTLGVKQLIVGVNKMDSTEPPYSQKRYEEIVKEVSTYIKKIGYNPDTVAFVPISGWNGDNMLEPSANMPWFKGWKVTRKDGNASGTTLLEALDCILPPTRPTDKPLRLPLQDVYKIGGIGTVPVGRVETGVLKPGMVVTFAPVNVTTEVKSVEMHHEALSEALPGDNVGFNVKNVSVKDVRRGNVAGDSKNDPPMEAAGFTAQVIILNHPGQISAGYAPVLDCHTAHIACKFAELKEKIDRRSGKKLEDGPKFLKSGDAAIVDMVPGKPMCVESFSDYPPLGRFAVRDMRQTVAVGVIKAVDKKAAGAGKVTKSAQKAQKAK
# How the values were obtained:
# Assay in all cases: phage ELISA signal ratio (GST-PRM binding over GST background); higher = stronger binding of peptide-phage to the PRM
# [1] = target: DYNLL1 1-89 Dynein_light (domain begin residue: 1, domain end residue: 89), P63167
# DYNLL1 1-89 Dynein_light (domain begin residue: 1, domain end residue: 89), P63167, sequence (P63167 whole entry, the tested form may be a part): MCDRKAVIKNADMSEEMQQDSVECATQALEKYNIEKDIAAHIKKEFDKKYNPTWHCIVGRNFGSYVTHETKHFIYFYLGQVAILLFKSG
# Method in brief: (§1)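 Five rounds of selection were carried out against human peptide recognition domains fused to the C-terminus of glutathione S-transferase (GST) and expressed in 96-well plates. The M13 phage library presented randomized hexadecapeptides, cysteine-free and glycine-flanked, on the gene-8 major coat protein. For each value, the phage ELISA signal on the GST-domain fusion was divided by the signal on GST alone.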
# [2] = target: T1, DYNLL2 1-89 Dynein_light (domain begin …
# Method in brief: as §1
# [3] = target: T2, EEF1A2 240-332 GTP_EFTU_D2 (domain …
# Method in brief: as §1
# [4] = target: T3, EEF1A1 244-333 GTP_EFTU_D2 (domain …
# Method in brief: as §1
# [5] = target: EGFR 334-495 Recep_L_domain (domain begin residue: 334, domain end residue: 495), P00533
# Method in brief: as §1
binder,measurement,setting,value
MATQTDWNWGFLQEME,phage ELISA signal ratio,[1],29.1
TMTPWDWPIYQGESEH,phage ELISA signal ratio,[2],25.7
TQTPYDWLYPAATYLT,phage ELISA signal ratio,[1],28
MSLGTQTDWQEPMWWL,phage ELISA signal ratio,[1],26.8
SPTEWVWNWGENAQML,phage ELISA signal ratio,[1],24.1
TQTEFPWEDARLPKQE,phage ELISA signal ratio,[1],28.7
TQTEWLWNWGESAHML,phage ELISA signal ratio,[1],29.8
TQTMSWTGEKPQQWEM,phage ELISA signal ratio,[2],27
SDHTHWQLIQWDGWML,phage ELISA signal ratio,[3],11.6
EMWTQTTSYDFLQMQG,phage ELISA signal ratio,[1],20.7
TQTGFGQAHMETPHSL,phage ELISA signal ratio,[2],35.8
TQTDVISWQEFIFMRP,phage ELISA signal ratio,[2],36.2
TQTDMNFWHSPWVELV,phage ELISA signal ratio,[1],24.8
VDQASQTWVWWAGQAY,phage ELISA signal ratio,[2],35.9
LREMGTQTGEMITDYV,phage ELISA signal ratio,[1],25.8
TQTEPAWGETGEMTAI,phage ELISA signal ratio,[1],26
VDMGTQTEASLLRYSV,phage ELISA signal ratio,[1],33.5
TQTDAWEMTMLAQQAV,phage ELISA signal ratio,[1],25.2
MEMGTQTYKWQEWAFV,phage ELISA signal ratio,[2],31.3
GTQTDEIFYLREYKSM,phage ELISA signal ratio,[2],19.2
TQTEDWPQRESQPNWM,phage ELISA signal ratio,[1],25.2
QQTDDWHVAETGIWLA,phage ELISA signal ratio,[2],13.9
TQVWPDDWWALGNYYE,phage ELISA signal ratio,[2],32
PWGPYQSFSELDIKHE,phage ELISA signal ratio,[3],17.3
SQTDWYDELFSQLVVT,phage ELISA signal ratio,[1],27.9
TQTEPYKHQDQAHTRG,phage ELISA signal ratio,[2],26.1
TQTLAWDWYYEFPEMI,phage ELISA signal ratio,[1],24.5
SSTTGDDVLNSLTEMP,phage ELISA signal ratio,[2],34.4
HWWQDNQGYVWFQVEQ,phage ELISA signal ratio,[3],5.34
SQTEPMPLWSRDAEVT,phage ELISA signal ratio,[1],23.1
SQTPDEWDWQPGAWIT,phage ELISA signal ratio,[1],19.7
GTQTDDTMVYFPREQR,phage ELISA signal ratio,[1],22.8
ATPPQLTAHPNFMMWF,phage ELISA signal ratio,[4],8.96
TMTDATLFEVPSYWIT,phage ELISA signal ratio,[2],31.9
GQTEFVYKQMPVSGAR,phage ELISA signal ratio,[2],33
VQTEAWWPLQTPAWMV,phage ELISA signal ratio,[2],19.7
EFFIPKEFYWDRVQDV,phage ELISA signal ratio,[5],26.6
VQTDWMDWWMPDPFNA,phage ELISA signal ratio,[1],23.6
VTVGTQWDGFHVDAPI,phage ELISA signal ratio,[1],19.6
AMVQTEDDWEMMWEQL,phage ELISA signal ratio,[2],17.6
TEMYEWMADATTNTMW,phage ELISA signal ratio,[2],28
STQTDSNWKMMPDGTV,phage ELISA signal ratio,[2],34.5
SQTDPTYWFPWEDKWN,phage ELISA signal ratio,[1],28.8
TQTDLMGDHWPQHKMT,phage ELISA signal ratio,[1],24.5
DIFPTYQHFMQQYSSE,phage ELISA signal ratio,[2],30.3
QWDFSQMTWWPIEEWK,phage ELISA signal ratio,[5],13.3
TQTLILDMDNMKFMTT,phage ELISA signal ratio,[2],36.6
TQFGETWVNWIPLTIT,phage ELISA signal ratio,[2],25.9
TQTDESMWLWHWPEDH,phage ELISA signal ratio,[1],29.4
TQTEYWVIDMPDWMTI,phage ELISA signal ratio,[1],21.2
TQTGESEMYFWNHMPK,phage ELISA signal ratio,[1],22.7
TQTEEYMQMLWPYQDV,phage ELISA signal ratio,[1],21.3
ISVGTQTDWTEPPQMG,phage ELISA signal ratio,[1],29.1
ETQTPEWMGWLMESAI,phage ELISA signal ratio,[2],34.3
WTQTMNNITPWIEGIA,phage ELISA signal ratio,[2],26.2
KDFGTQVDFDILHEEE,phage ELISA signal ratio,[1],27.5
VQTIGTWEWDHVPVEV,phage ELISA signal ratio,[2],41
